# Hits are enriched below; roughly 18% of the tested compounds scored in any of these assays.
# TDP1 inh: blocks human tyrosyl-DNA phosphodiesterase 1 | recombinant TDP1, AlphaScreen DNA substrate cleavage | AID 485290 | 350,000 compounds, 0.28% hits | Potency, µM (highest dose often 130 µM), inactives show at the top dose activity change, negative = inhibition, hits mostly inhibitors; note: nearly all actives have a fitted effect of over 40% in size
#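 Tdp1 1 nM final; 15 min RT w/ cpd; substrate 15 nM, 5 min; beads 10 ug/ml, 10 min; AlphaScreen read. Neg ctrl: no enzyme.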
# PLK1 PBD inh: blocks phosphopeptide binding to human PLK1 polo-box domain | P53350 | Plk1 PBD binding of FITC phosphopeptide, fluorescence polarization | Potency, µM, for the others: max response, negative = inhibition, actives largely listed as inhibitors | 360,000 compounds, 2.8% hits | AID 720504; note: series mostly up to about 57 µM; nearly all actives have a fitted effect of over 65% in size
# TDP1 cell noCPT: qHTS for Inhibitors of human tyrosyl-DNA phosphodiesterase 1 (TDP1): qHTS in cells in absence of CPT; DT40 Tdp1-/- hTDP1 cells, no CPT, ATP luminescence, 48 h; 420,000 compounds, 15% hits; Potency, µM (doses to about 46.2 µM), inactives show at the highest dose activity change, negative = growth inhibition, usual class: inhibitors; note: nearly all actives have a fitted effect of over 55% in size
#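 Growth of hTDP1-complemented DT40 Tdp1-knockout cells is measured by ATP luminescence after at least 48 hr compound exposure at 37 °C, with DMSO substituting for the 20 nM CPT used in the parallel screen.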
# VDR inh: inhibitors of human vitamin D receptor; P11473; VDR-SRC2-3 peptide fluorescence polarization, 2 h; Potency, µM, for inactives: max response, negative = inhibition, hits mostly inhibitors; 400,000 compounds, 0.93% hits; AID 504847
# Target sequence (P11473 whole entry, looked up): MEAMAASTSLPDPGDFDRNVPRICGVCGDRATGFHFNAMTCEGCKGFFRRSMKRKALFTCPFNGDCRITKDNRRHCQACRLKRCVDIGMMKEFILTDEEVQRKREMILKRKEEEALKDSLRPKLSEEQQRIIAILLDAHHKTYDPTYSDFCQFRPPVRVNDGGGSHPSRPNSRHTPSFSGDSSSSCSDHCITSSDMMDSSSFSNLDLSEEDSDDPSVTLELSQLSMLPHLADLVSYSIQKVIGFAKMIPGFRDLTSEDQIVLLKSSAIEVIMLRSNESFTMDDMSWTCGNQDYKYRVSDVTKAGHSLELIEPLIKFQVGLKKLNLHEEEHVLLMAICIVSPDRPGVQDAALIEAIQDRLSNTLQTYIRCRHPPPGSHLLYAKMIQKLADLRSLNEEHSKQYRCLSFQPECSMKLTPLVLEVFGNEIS
#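 FP read-out; VDR + SRC2-3 coactivator peptide; 23 nl compound by pintool; 2 h RT incubation; reagents held at 4 deg C, protected from light.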
# GCN5L2 inh: GCN5L2 (KAT2A) acetyltransferase inhibition | Potency, µM (titrated, usually from 58.9 µM), inactives show at the highest dose activity change, negative = inhibition, hits mostly inhibitors | Q92830 | GCN5L2 HAT assay, ThioGlo1 CoA-SH fluorescence | 390,000 compounds, 0.21% hits
#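 Enzyme at 20nM final was mixed with library compounds for 15 min at room temperature. Peptide H3(1-25) at 75uM, acetyl-CoA at 70uM and ThioGlo1 at 50uM were then added. Plates were read immediately and after 20 min (Ex340nm/Em540nm).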
# TDP1 cell CPT: growth inhibition of DT40 Tdp1-/-;hTDP1 cells with camptothecin (screen for TDP1 inhibitors); chicken DT40 Tdp1-/-;hTDP1 cells + 20 nM CPT, ATP luminescence, 48 h; Potency, µM (highest dose often 46.2 µM), for the others: at the highest dose activity change, negative = growth inhibition, most hits filed as inhibitors; 420,000 compounds, 12% hits; note: nearly all actives have a fitted effect of over 55% in size
#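 Cell growth measured by CellTiter-Glo luminescence after a minimum 48 h, 37 C compound exposure with 20 nM CPT in Tdp1-knockout DT40 cells stably expressing hTDP1, seeded 400/well; qHTS titration format.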
# * = called active by the depositor; u = inconclusive; x = no result given; [ ] = dose if it differs, or a comment. Calls come from the whole dose curve; as a rule, active = well fitted curve in the direction sought with a large enough effect; inconclusive = small, poorly fitted or top-dose-only effect, or another doubt; inactive = no such curve, though single readings can be large; an effect the other way counts as inactive or inconclusive. % is set by controls: 0 for no effect and ±100 for the full control effect; potency is the fitted concentration of half-maximal effect.
SMILES,TDP1 inh,PLK1 PBD inh,TDP1 cell noCPT,VDR inh,GCN5L2 inh,TDP1 cell CPT
CCOC(=O)c1sc(NC(=O)CCN2C(=O)c3cccc([N+](=O)[O-])c3C2=O)c(C(=O)OCC)c1C,2.1%,-9.5%,-5.1%,20.2%,-4.1%,-0.7%
Cc1ccc(OCCn2cc(C(=O)c3cccs3)c3ccccc32)cc1,-4.2%,x,13µM*,-23.0%,-11.4%,18.4µM*
Cc1cc(=O)n(CC(=O)Nc2ccc(Cl)c(Cl)c2)c(-n2nc(C)cc2C)n1,2.6%,x,16.4µM*,7.5%,-2.9%,u
COc1ccc(CN2CCN(C(c3ccc(F)cc3)c3ccc(F)cc3)CC2)c(OC)c1OC,6.4%,-2.6%,2.91µM*,2.6%,2.6%,2.59µM*
Cc1ccc(NC(=O)c2sc(=S)n(-c3cc(C)ccc3F)c2N)cc1,1.2%,11.9µM*,-11.7%,89.1µM*,-17.6%,-29.1%
O=S1(=O)C=CC(Sc2nc3ccccc3[nH]2)C1 (configuration not stated),-4.8%,-3.7%,20.6µM*,-5.3%,-3.2%,13µM*
Cc1ccc(NC(=O)COc2ncnc3sccc23)cc1S(=O)(=O)N(C)C,2.6%,-12.9%,-11.0%,-18.1%,-9.0%,-15.0%
CCOC(=O)c1sc(NC(=O)Nc2ccc(Cl)cc2)cc1C,0.0%,0.9%,3.66µM*,1.8%,-3.4%,5.8µM*
O=C1c2cccc3cccc(c23)C(=O)N1CC1CCN(CC(O)COc2ccc3ccccc3c2)CC1 (configuration not stated),5.8%,-8.8%,11.6µM*,-5.0%,-14.7%,14.6µM*
N[C@@H](Cn1cc(F)c(=O)[nH]c1=O)C(=O)O,-11.5%[56.1 µM],x,0.0%,0.1%,-7.6%,4.0%
O=S(=O)(c1cccc(Br)c1)N1CCN(C(=S)NCC2CCCO2)CC1 (configuration not stated),-1.9%,-2.9%,-9.7%,6.7%,-3.7%,6.0%
Cc1ccc(S(=O)(=O)c2c(Nc3ccc(C)c(C)c3)sc(C(=O)c3ccc4c(c3)OCO4)c2N)cc1,4.1%,x,u,4.0%,-10.8%,u
O=C(NCc1cccs1)C1C(=O)Nc2ccccc2C(=O)N1Cc1ccccc1 (configuration not stated),x,5.0%,19.6%,x,x,14.6%
COC(=O)C1=CN(c2ccc(C(C)(C)C)cc2)C(N)=C(C#N)C1c1ccc(OC)cc1 (configuration not stated),x,-6.2%,u,x,x,u
Cn1nc(C(C)(C)C)cc1N1C(=O)CCC1(C)C(=O)Nc1ccc2c(c1)OCCO2 (configuration not stated),x,-3.0%,1.2%,x,x,11.4%
COCCN(C(=O)COC(=O)/C=C/c1ccc(SC)cc1)c1c(N)n(Cc2ccccc2)c(=O)[nH]c1=O,x,2.6%,-4.2%,4.4%,x,-19.5%
Cc1cccc(Cn2c(=O)c3c(nc4n3CCN4Cc3ccco3)n(C)c2=O)c1,-2.5%,-8.0%,20.6µM*,-6.9%,-0.9%,20.6µM*
COC(=O)COc1ccc2c(c1)O/C(=C\c1cccc([N+](=O)[O-])c1)C2=O,x,1.2%,13µM*,-5.4%,-13.4%,18.4µM*
COc1ccccc1CNc1ncnc2ccc(-c3ccc(N(C)C)cc3)cc12,22.7%[56.1 µM],x,13µM*,u,-11.7%,16.4µM*
COc1cc(SC)ccc1C(=O)N1CCc2ccccc21,x,-2.4%,u,-1.4%,-1.1%,20.6µM*
OC(c1ccc(F)c(F)c1)c1ncc(-c2ccc(F)cc2)[nH]1 (configuration not stated),x,-0.3%,-14.1%,x,x,u
COC(=O)c1ccc(-c2sc3nc(N4CCOCC4)c4c(c3c2N)CCCC4)o1,-4.7%,-9.4%,25.9µM*,0.9%,-5.1%,18.4µM*
CC(C)(C)CNc1cc(N2CCCC2)ccc1[N+](=O)[O-],1.0%,-8.0%,-23.8%,10.6%,-2.1%,-20.4%
COC(=O)[C@]1(Cc2ccccc2)N[C@H](CN(C)C(=O)Nc2ccc(F)cc2)[C@@H]2C(=O)N(Cc3ccccc3)C(=O)[C@@H]21,2.1%,-16.2%,14.6µM*,-22.2%,-2.2%,u
CC(=O)C[C@H]1SC[C@@H](C(C)C)N1S(=O)(=O)c1ccc(C)cc1,x,-4.4%,13µM*,x,x,9.2µM*
SMILES,TDP1 inh,PLK1 PBD inh,TDP1 cell noCPT,VDR inh,GCN5L2 inh,TDP1 cell CPT
O=[N+]([O-])c1ccc(OCCN2CCNCC2)cc1,u,2.3%,u,6.3%,-15.0%,-21.5%
CCOc1ccc(S(=O)(=O)c2c[nH]c3ccc(C)cc3c2=O)cc1,x,-13.9%,-5.3%,3.9%,-7.6%,-14.9%
COc1ccc(S(=O)(=O)N2CCOC2CNC(=O)C(=O)NCCN2CCOCC2)cc1C (configuration not stated),1.7%,3.0%,-5.4%,-13.1%,0.9%,14.3%
CC1COCC(C)N1C(=O)c1cccnc1 (configuration not stated),x,8.9%,-23.7%,x,x,-1.7%
CCOc1ccc(NC(=O)COc2ccccc2)c([N+](=O)[O-])c1,0.0%,23.8µM*,u,u,0.9%,u
O=C(Nc1cccc([N+](=O)[O-])c1)c1ccncc1,0.6%,4.0%,-20.2%,-0.7%,2.5%,0.1%
CCOC(=O)c1c(NC(=O)Nc2ccc(Cl)cc2)sc(C)c1C,3.1%,-1.5%,13µM*,-3.1%,-17.2%,u
Cc1cccc(OCCc2c(C)[nH]c(=S)[nH]c2=O)c1,2.3%,u,16.4µM*,7.5%,-6.7%,u
CC(Sc1nnc(C2CC2)n1C)C(=O)Nc1ccc(N2CCOCC2)cc1 (configuration not stated),-0.2%,-8.4%,-5.4%,-10.0%,3.0%,-0.6%
O=C(Nc1ccccc1)N1CCCc2ccccc21,-2.4%,-5.9%,-13.8%,5.5%,-3.9%,-2.7%
O=C1C(Cc2ccc(O)cc2)NC(=S)N1C1CCCCC1 (configuration not stated),2.4%,-15.6%,-23.8%,2.7%,-3.1%,-19.9%
CC12CCC=CC1=C(C=O)C1C2CCC2(C)C(O)CCC12 (configuration not stated),x,-13.4%,25.9µM*,-12.3%,x,u
COc1cc(=O)n2c(c1C(=O)NCc1ccc3c(c1)OCO3)CCN(C(=O)c1cccc(F)c1)CC2,x,x,4.6%,x,x,0.3%
CCOC(=O)c1c(S(=O)(=O)N2CCCC(C(=O)NCc3ccccc3OC)C2)c(C)n(C)c1C (configuration not stated),4.4%,x,-1.4%,26.1%,-7.6%,-24.5%
Cc1[nH]n(-c2ccccc2)c(=O)c1C=NCCc1ccccc1,9.6%,-11.2%,-23.1%,-9.1%,-5.9%,-12.8%
COc1ccc(NC(=O)Cn2cnc3c(oc4ccccc43)c2=O)cc1OC,7.8%,x,-12.3%,11.6%,-13.4%,-16.4%
CCCCn1c(=O)c2c(nc3n2CCCN3Cc2ccccc2)n(C)c1=O,x,-8.6%,23.1µM*,-3.5%,4.3%,u
